# Some compounds were tested as several samples or in several runs, with calls that do not always agree. The source made the active and inactive calls. Rule for the calls: active = hit-call score of the fitted dose curve at least 0.9, where 1 is the maximum; inactive = score below 0.9.
# Columns and labels:
# [1] = read-out: Actin alpha 1 (ACTA1), ACTA1 (gene 58); test: BSK_MyoF_ACTA1: BioMAP Diversity Plus: MyoF Assay for Actin alpha 1 (ACTA1) Biomarker Activity (AID 2284244); conditions: primary human lung fibroblasts
# In short: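 Measured by ELISA: alpha-smooth muscle actin in human primary lung fibroblasts 24 h after dosing, with DMSO as baseline and upward signal change as the fitted direction.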
# [2] = read-out: Interleukin 2 (IL2), IL2 (gene 3558); test: BSK_BT_xIL2: BioMAP Diversity Plus: BT Assay for Interleukin 2 (IL2) Biomarker Activity (AID 2284245); conditions: primary human B cells with PBMC
# In short: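 Secreted interleukin-2 from human B cell/PBMC co-cultures, measured 24 h post-dosing by Luminex multiplex immunoassay. Upward-direction curve fitting against DMSO baseline.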
# [3] = read-out: Basic fibroblast growth factor (bFGF), FGF2 (gene 2247); test: BSK_MyoF_bFGF: BioMAP Diversity Plus: MyoF Assay for Basic fibroblast growth factor (bFGF) Biomarker Activity (AID 2284246); conditions: primary human lung fibroblasts
# In short: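 In this multiplexed cell system, lung fibroblasts (human primary) receive test chemical for 24 h before ELISA detection of bFGF; DMSO defines baseline and the analysis direction is positive.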
# [4] = read-out: Monokine induced gamma interferon (MIG), CXCL9 (gene 4283); test: BSK_KF3CT_MIG: BioMAP Diversity Plus: KF3CT Assay for Monokine induced gamma interferon (MIG) Biomarker Activity (AID 2284248); conditions: primary human keratinocytes with fibroblasts
# In short: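 The assay uses a co-culture of human keratinocytes and foreskin fibroblasts. Measurement occurs 24 hours after dosing, with MIG detected by ELISA and the DMSO control as baseline.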
# [5] = read-out: Vascular cell adhesion molecule 1 (VCAM1), VCAM1 (gene 7412); test: BSK_BF4T_VCAM1: BioMAP Diversity Plus: BF4T Assay for Vascular cell adhesion molecule 1 (VCAM1) Biomarker Activity (AID 2284249); conditions: primary human bronchial epithelial cells with fibroblasts
# In short: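 Human bronchial epithelial cell and dermal fibroblast co-culture exposed 24 h. VCAM-1 measured by ELISA; parallel SRB total-protein staining for cytotoxicity. Fitted in positive direction relative to DMSO.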
# [6] = read-out: Collagen I, COL1A1 (gene 1277); test: BSK_hDFCGF_CollagenI: BioMAP Diversity Plus: hDFCGF Assay for Collagen I Biomarker Activity (AID 2284250); conditions: primary human foreskin fibroblasts
# In short: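 Cells were primary human foreskin fibroblasts treated for 24 h. Collagen I levels were then determined by ELISA and compared against DMSO controls.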
# [7] = read-out: Interferon-inducible T-cell alpha chemoattractant (ITAC), CXCL11 (gene 6373); test: BSK_hDFCGF_ITAC: BioMAP Diversity Plus: hDFCGF Assay for Interferon-inducible T-cell alpha chemoattractant (ITAC) Biomarker Activity (AID 2284251); conditions: primary human foreskin fibroblasts
# In short: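 Primary human foreskin fibroblasts (hDFCGF system) treated for 24 h; I-TAC quantified by ELISA. Gain-direction fitting versus DMSO; parallel SRB staining of total protein flagged overt cytotoxicity.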
# [8] = read-out: Monocyte Chemoattractant Protein-1 (MCP1), CCL2 (gene 6347); test: BSK_IMphg_MCP1: BioMAP Diversity Plus: IMphg Assay for Monocyte Chemoattractant Protein-1 (MCP1) Biomarker Activity (AID 2284253); conditions: primary human endothelial cells with macrophages
# In short: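 Human venular endothelial cells co-cultured with macrophages; MCP-1 measured by ELISA 24 hours post-dose and fitted against DMSO. Cytotoxicity monitored by SRB total-protein staining in parallel cultures.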
# [9] = read-out: Macrophage Inflammatory Protein-1 Alpha (MIP1a), CCL3 (gene 6348); test: BSK_IMphg_MIP1a: BioMAP Diversity Plus: IMphg Assay for Macrophage Inflammatory Protein-1 Alpha (MIP1a) Biomarker Activity (AID 2284255); conditions: primary human endothelial cells with macrophages
# In short: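 Co-culture of human venular endothelial cells and macrophages exposed to compounds for 24 h; MIP-1a measured by ELISA relative to DMSO. Cytotoxicity assessed in parallel cultures by sulforhodamine B total-protein staining at 560 nm.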
# [10] = read-out: Plasminogen activator inhibitor-1 (PAI1), SERPINE1 (gene 5054); test: BSK_MyoF_PAI1: BioMAP Diversity Plus: MyoF Assay for Plasminogen activator inhibitor-1 (PAI1) Biomarker Activity (AID 2284256); conditions: primary human lung fibroblasts;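 note: PAI-1 protein level measured by ELISA in fibroblast cultures; PAI-1 read 24 h after compound addition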
# In short: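 Activity reflects increased PAI-1, determined by ELISA and compared with DMSO, in human lung fibroblasts treated for 24 h.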
# [11] = read-out: CD69, CD69 (gene 969); test: BSK_IMphg_CD69: BioMAP Diversity Plus: IMphg Assay for CD69 Biomarker Activity (AID 2284257); conditions: primary human endothelial cells with macrophages
# In short: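 Human venular endothelial cells co-cultured with macrophages; CD69 quantified by ELISA 24 h after compound addition. Activity fitted in the positive direction relative to DMSO baseline; cytotoxicity tracked in parallel cultures via SRB total-protein staining.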
# [12] = read-out: Eotaxin 3, CCL26 (gene 10344); test: BSK_BF4T_Eotaxin3: BioMAP Diversity Plus: BF4T Assay for Eotaxin 3 Biomarker Activity (AID 2284258); conditions: primary human bronchial epithelial cells with fibroblasts
# In short: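 Co-culture of human bronchial epithelial cells and dermal fibroblasts, exposed to chemicals for 24 h versus DMSO. Eotaxin-3 quantified by ELISA; cytotoxicity checked in parallel cultures by sulforhodamine B total-protein staining.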
# [13] = read-out: Monocyte Chemoattractant Protein-1 (MCP1), CCL2 (gene 6347); test: BSK_BF4T_MCP1: BioMAP Diversity Plus: BF4T Assay for Monocyte Chemoattractant Protein-1 (MCP1) Biomarker Activity (AID 2284259); conditions: primary human bronchial epithelial cells with fibroblasts
# In short: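 Co-culture of bronchial epithelial cells and dermal fibroblasts dosed with chemical; MCP-1 measured by ELISA 24 h later. Activity fitted in positive direction versus DMSO; cytotoxicity checked by SRB staining in parallel cultures.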
# [14] = read-out: Intercellular Adhesion Molecule 1 (ICAM1), ICAM1 (gene 3383); test: BSK_BF4T_ICAM1: BioMAP Diversity Plus: BF4T Assay for Intercellular Adhesion Molecule 1 (ICAM1) Biomarker Activity (AID 2284260); conditions: primary human bronchial epithelial cells with fibroblasts
# In short: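 Co-culture of human bronchial epithelial cells and dermal fibroblasts exposed 24 h to chemical; cell-surface ICAM-1 quantified by ELISA. Parallel SRB total-protein staining assessed cytotoxicity; activity fitted relative to DMSO.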
# [15] = read-out: Interleukin-8 (IL8), CXCL8 (gene 3576); test: BSK_MyoF_IL8: BioMAP Diversity Plus: MyoF Assay for Interleukin-8 (IL8) Biomarker Activity (AID 2284261); conditions: primary human lung fibroblasts
# In short: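 In this multiplexed primary-cell system, fibroblasts from human lung are treated with chemicals, and IL-8 is detected by ELISA at 24 h, with DMSO serving as the negative reference.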
# [16] = read-out: Interleukin-8 (IL8), CXCL8 (gene 3576); test: BSK_BF4T_IL8: BioMAP Diversity Plus: BF4T Assay for Interleukin-8 (IL8) Biomarker Activity (AID 2284263); conditions: primary human bronchial epithelial cells with fibroblasts
# In short: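 Human bronchial epithelial cells with dermal fibroblasts co-culture; IL-8 measured by ELISA 24 hours after dosing, fitted vs DMSO. Cytotoxicity tracked in parallel cultures by SRB total-protein staining.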
# [17] = read-out: Interleukin-1 alpha (IL1a), IL1A (gene 3552); test: BSK_BF4T_IL1a: BioMAP Diversity Plus: BF4T Assay for Interleukin-1 alpha (IL1a) Biomarker Activity (AID 2284264); conditions: primary human bronchial epithelial cells with fibroblasts
# In short: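 Human bronchial epithelial cells co-cultured with dermal fibroblasts, dosed and read at 24 h. Secreted/surface IL-1α quantified by ELISA; gain-of-signal fitted relative to DMSO baseline. Parallel SRB total-protein staining tracked cytotoxicity.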
# [18] = read-out: Decorin, DCN (gene 1634); test: BSK_MyoF_Decorin: BioMAP Diversity Plus: MyoF Assay for Decorin Biomarker Activity (AID 2284265); conditions: primary human lung fibroblasts
# In short: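 Lung fibroblast cultures, 24 h chemical exposure. Decorin by ELISA, positive fitting direction, DMSO baseline.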
# [19] = read-out: KRT18 (gene 3875); test: BSK_BF4T_Keratin818: BioMAP Diversity Plus: BF4T Assay for Keratin 818 Biomarker Activity (AID 2284266); conditions: primary human bronchial epithelial cells with fibroblasts
# In short: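 Co-culture of human bronchial epithelial cells and dermal fibroblasts, chemical exposure 24 h. Keratin 8/18 measured by ELISA; positive-direction fit vs DMSO. SRB total protein run in parallel cultures for cytotoxicity.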
# [20] = BSK_MyoF_SRB: Viability Assessment in the BioMAP Diversity Plus: MyoF Assay (AID 2284267); conditions: primary human lung fibroblasts;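 note: total protein by SRB absorbance in parallel cultures as cytotoxicity measure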
# In short: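 Cytotoxicity in primary human lung fibroblasts is gauged by SRB total-protein staining 24 h after dosing, with DMSO as the negative control.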
smiles,measurement,setting,value
C[Si](C)(C)C(F)(F)C(F)(F)C(F)(F)F,outcome,[1],inactive
same,outcome,[2],inactive
same,outcome,[3],inactive
same,outcome,[4],inactive
same,outcome,[5],inactive
same,outcome,[6],inactive
same,outcome,[7],inactive
same,outcome,[8],inactive
same,outcome,[9],inactive
same,outcome,[10],inactive
same,outcome,[11],inactive
same,outcome,[12],inactive
same,outcome,[13],inactive
same,outcome,[14],inactive
same,outcome,[15],inactive
same,outcome,[16],inactive
same,outcome,[17],inactive
same,outcome,[18],inactive
same,outcome,[19],inactive
same,outcome,[20],inactive
FC(F)(F)COC(OCC(F)(F)F)OCC(F)(F)F,outcome,[1],inactive
same,outcome,[2],inactive
same,outcome,[3],inactive
same,outcome,[4],inactive
same,outcome,[5],inactive
same,outcome,[6],inactive
same,outcome,[7],inactive
same,outcome,[8],inactive
same,outcome,[9],inactive
same,outcome,[10],inactive
same,outcome,[11],inactive
same,outcome,[12],inactive
same,outcome,[13],inactive
same,outcome,[14],inactive
same,outcome,[15],inactive
same,outcome,[16],inactive
same,outcome,[17],inactive
same,outcome,[18],inactive
same,outcome,[19],inactive
same,outcome,[20],inactive
Cc1cccc(O)c1C,outcome,[1],inactive
same,outcome,[2],inactive
same,outcome,[3],inactive
same,outcome,[10],inactive
same,outcome,[15],inactive
same,outcome,[18],inactive
same,outcome,[20],inactive
FC(F)=C(F)C(F)(F)C(F)(F)C(F)(F)C(F)(F)C(F)(F)C(F)(F)F,outcome,[1],inactive
same,outcome,[2],inactive
same,outcome,[3],inactive
same,outcome,[4],inactive
same,outcome,[5],inactive
same,outcome,[6],inactive
same,outcome,[7],inactive
same,outcome,[8],inactive
same,outcome,[9],inactive
same,outcome,[10],inactive
same,outcome,[11],inactive
same,outcome,[12],inactive
same,outcome,[13],inactive
same,outcome,[14],inactive
same,outcome,[15],inactive
same,outcome,[16],inactive
same,outcome,[17],inactive
same,outcome,[18],inactive
same,outcome,[19],inactive
same,outcome,[20],inactive
O=S(=O)(O)CCC(F)(F)C(F)(F)C(F)(F)C(F)(F)C(F)(F)C(F)(F)F,outcome,[1],inactive
same,outcome,[2],inactive
same,outcome,[3],inactive
same,outcome,[4],inactive
same,outcome,[5],inactive
same,outcome,[6],inactive
same,AC50,[7],1.38 µM (active)
same,outcome,[7],inactive
same,outcome,[8],inactive
same,outcome,[9],inactive
same,outcome,[10],inactive
same,outcome,[11],inactive
same,outcome,[12],inactive
same,outcome,[13],inactive
same,outcome,[14],inactive
same,outcome,[15],inactive
same,outcome,[16],inactive
same,outcome,[17],inactive
same,outcome,[18],inactive
same,outcome,[19],inactive
same,outcome,[20],inactive
S=P(N1CC1)(N1CC1)N1CC1,outcome,[1],inactive
same,outcome,[2],inactive
same,outcome,[3],inactive
same,outcome,[10],inactive
same,outcome,[15],inactive
same,outcome,[18],inactive
same,outcome,[20],inactive
FC(F)C(F)(F)COCC1CO1 (stereo not given),outcome,[1],inactive
same,outcome,[2],inactive
same,outcome,[3],inactive
same,outcome,[4],inactive
same,outcome,[5],inactive
same,outcome,[6],inactive
same,outcome,[7],inactive
same,outcome,[8],inactive
same,outcome,[9],inactive
same,outcome,[10],inactive
same,outcome,[11],inactive
same,outcome,[12],inactive
same,outcome,[13],inactive
same,outcome,[14],inactive
same,outcome,[15],inactive
same,outcome,[16],inactive
same,outcome,[17],inactive
same,outcome,[18],inactive
same,outcome,[19],inactive
same,outcome,[20],inactive

# Reference: PubChem BioAssay (EPA / NIEHS)
